Assay results: PubChem BioAssay (Tox21)
Records with an inconclusive call do not appear. Active and inactive are the calls of the source. Unless noted, calls come from the whole dose curve; as a rule, active = well fitted curve in the direction sought with a large enough effect in the repeat runs; inconclusive = weak or mixed curves; inactive = no such curve, though single readings can be large; an effect the other way counts as inactive or inconclusive. Positions of bridges follow the written chain, without caps; N, C: chain ends. Non-standard residues stand in square brackets, D forms with d. Residues, ends and D or L forms follow the SMILES beside them. Orn = NCCC[C@H](N)C(=O)O; Mpa = O=C(O)CCS

How the values were obtained:
[1] = qHTS assay for small molecule agonists of the p53 signaling pathway (AID 651631; calls by dose curve; note: nearly all actives have a fitted effect of over 15% in size)
Procedure, shortened: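 Testing took place in human colorectal HCT-116 cells with stable p53RE-driven beta-lactamase. After 16 h of compound exposure at 37 °C, a FRET substrate was added and fluorescence recorded 2 h later.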

[2] = qHTS assay for small molecules that induce genotoxicity in human embryonic kidney cells expressing luciferase-tagged ATAD5 (AID 651632); note: nearly all actives have a fitted effect of over 15% in size
Procedure, shortened: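 Reporter cells (HEK293T) express luciferase-tagged ATAD5, a protein that accumulates after DNA damage. Treat 16 hr at 37C/5% CO2, add Amplite, wait 30 min at RT, and read luminescence.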

[3] = qHTS assay for small molecule agonists of the p53 signaling pathway - cell viability (AID 651633; calls by dose curve; note: nearly all actives have a fitted effect of over 30% in size)
Procedure, shortened: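 p53RE-bla cells, seeded at 4,000 per well and rested 5 h at 37 C/5% CO2, received compounds in DMSO for 16 h at 37 C. CellTiter-Glo was then added, and luminescence was read after 30 min at room temperature to gauge cytotoxicity.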

[4] = qHTS assay for small molecules that induce genotoxicity in human embryonic kidney cells expressing luciferase-tagged ATAD5 - cell viability (AID 651634; calls by dose curve; note: nearly all actives have a fitted effect of over 25% in size)
Procedure, shortened: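 Seeding of 2,000 HEK293T ATAD5-luciferase cells per well preceded pin-tool compound transfer. Plates sat 15.5 hr at 37C under 5% CO2, then fluorescence was read after 30 min with CellTiter-Fluor.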

[5] = qHTS assay for small molecule disruptors of the mitochondrial membrane potential - cell viability (AID 720634; calls by dose curve;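 note: human HepG2 liver cancer cells; nearly all actives have a fitted effect of over 20% in size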)
Procedure, shortened: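 Measuring cytotoxicity alongside mitochondrial potential, the screen quantified ATP by luminescence in HepG2 cells after 1 hr compound incubation and a 30 min room-temperature CellTiter-Glo step.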

[6] = qHTS assay for small molecule disruptors of the mitochondrial membrane potential (AID 720635)
Procedure, shortened: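 HepG2 cells (2,000/well) attached overnight at 37C, then took compound for 1 hr at 37C, 5% CO2. Mito-MPS dye was added for 30 min; fluorescence was read at 490/535 nm (monomers) and 540/590 nm (aggregates).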

[7] = qHTS assay to test for compound auto fluorescence at 590 nm (red) in HepG2 cells (AID 720674)
Procedure, shortened: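 Intrinsic compound fluorescence in the red window (Ex/Em 540/590 nm) is measured in attached HepG2 cells exposed for 1 hr, DMSO vehicle as baseline, benchmarked to Rose Bengal sodium.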

[8] = qHTS assay to test for compound auto fluorescence at 535 nm (green) in HepG2 cells (AID 720675)
[9] = qHTS assay to test for compound auto fluorescence at 460 nm (blue) in HEK293 cells (AID 720678)
Procedure, shortened: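 Cells were seeded and left to adhere for 4-5 hr at 37C. Compounds were then pin-transferred. After an overnight incubation at 37C under 5% CO2, intrinsic fluorescence at 405/460 nm was measured and referenced to triamterene.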

[10] = qHTS assay to test for compound auto fluorescence at 590 nm (red) in HEK293 cells (AID 720679)
Procedure, shortened: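 Each well held 2,000 HEK293 cells in medium containing 10% dialyzed FBS. Following 4-5 hr attachment at 37C, 23 nL test compound or DMSO was added; plates sat overnight, and red fluorescence (540/590nm) was recorded.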

[11] = qHTS assay to test for compound auto fluorescence at 535 nm (green) in HEK293 cells (AID 720680)
[12] = qHTS assay to test for compound auto fluorescence at 460 nm (blue) in HEK293 cell free culture (AID 720681)
Procedure, shortened: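 Test compounds were pinned into cell-free culture medium (DMEM with 10% FBS) and fluorescence was read directly at Ex/Em 405/460 nm. Signals were expressed as fluorescence equivalents of triamterene, with DMSO vehicle as control.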

[13] = qHTS assay to test for compound auto fluorescence at 535 nm (green) in HEK293 cell free culture (AID 720682)
Procedure, shortened: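 DMEM + 10% FBS, cell-free; cpd or DMSO pinned in; Ex485/Em535 read; output as fluorescein-equivalent signal.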

[14] = qHTS assay to test for compound auto fluorescence at 590 nm (red) in HEK293 cell free culture (AID 720683)
Procedure, shortened: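 Tox21 10K library compounds were pinned into cell-free DMEM with 10% FBS and fluorescence was read at excitation 540 nm. Activity is expressed as Rose Bengal sodium equivalency.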

[15] = qHTS assay to test for compound auto fluorescence at 590 nm (red) in HepG2 cell free culture (AID 720684)
Procedure, shortened: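 Red fluorescence (540 nm excitation, 590 nm emission) was measured after compound transfer into cell-free MEM supplemented with 10% FBS. Values are equivalencies against Rose Bengal sodium.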

[16] = qHTS assay to test for compound auto fluorescence at 460 nm (blue) in HepG2 cell free culture (AID 720685)
Procedure, shortened: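 Compound (23 nL) or DMSO pinned into cell-free MEM with 10% FBS; blue fluorescence read at 405/460 nm excitation/emission, expressed as auto-fluorescence equivalency to triamterene.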

[17] = qHTS assay to test for compound auto fluorescence at 535 nm (green) in HepG2 cell free culture (AID 720686)
[18] = qHTS assay to test for compound auto fluorescence at 460 nm (blue) in HepG2 cells (AID 720687)
Procedure, shortened: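 Cells (2,000/well in MEM with 10% FBS) attached overnight at 37 C, then were exposed to compound or DMSO for 1 hr at 37 C, 5% CO2. Fluorescence read at Ex/Em 405/460 nm, expressed as triamterene-equivalent signal.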

[19] = target: Glucocorticoid receptor (Homo sapiens) (UniProt P04150); experiment: qHTS assay to identify small molecule agonists of the glucocorticoid receptor (GR) signaling pathway (AID 720691; active = well fitted activation curve with a large enough effect in the signal ratio in the repeat runs, not every such curve was filed as active; the % refers to the signal ratio); conditions: GR-bla HeLa, beta-lactamase reporter ratio, 18 h; activation: at 62.4 µM (top of the series)
Glucocorticoid receptor (Homo sapiens), sequence (P04150 whole entry, looked up): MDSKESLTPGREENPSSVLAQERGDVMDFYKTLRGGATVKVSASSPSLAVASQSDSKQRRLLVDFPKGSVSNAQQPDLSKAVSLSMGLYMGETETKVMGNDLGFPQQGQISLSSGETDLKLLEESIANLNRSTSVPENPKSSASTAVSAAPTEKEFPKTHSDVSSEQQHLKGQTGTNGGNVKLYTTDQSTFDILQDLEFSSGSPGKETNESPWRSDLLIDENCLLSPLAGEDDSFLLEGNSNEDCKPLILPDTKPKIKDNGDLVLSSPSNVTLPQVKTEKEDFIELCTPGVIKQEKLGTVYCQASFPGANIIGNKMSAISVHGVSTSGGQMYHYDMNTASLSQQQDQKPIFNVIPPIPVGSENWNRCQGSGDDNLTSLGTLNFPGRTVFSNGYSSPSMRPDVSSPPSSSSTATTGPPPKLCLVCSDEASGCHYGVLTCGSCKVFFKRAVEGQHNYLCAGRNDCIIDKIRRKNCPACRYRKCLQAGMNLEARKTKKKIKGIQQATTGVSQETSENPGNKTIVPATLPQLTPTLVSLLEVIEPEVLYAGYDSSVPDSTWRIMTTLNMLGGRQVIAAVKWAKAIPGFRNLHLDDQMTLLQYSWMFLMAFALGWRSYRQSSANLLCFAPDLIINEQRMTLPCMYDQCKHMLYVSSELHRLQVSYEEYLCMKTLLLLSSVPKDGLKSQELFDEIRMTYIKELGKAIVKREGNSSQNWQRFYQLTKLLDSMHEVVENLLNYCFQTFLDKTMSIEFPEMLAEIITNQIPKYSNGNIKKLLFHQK
Procedure, shortened: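 Reporter read-out: fluorescence intensity following 2 h room-temperature LiveBLAzer B/G FRET substrate loading. Prior step: GR-bla HeLa cells held 4 h, then treated 18 h at 37 C.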

[20] = target: Glucocorticoid receptor (Homo sapiens) (UniProt P04150); experiment: qHTS assay to identify small molecule antagonists of the glucocorticoid receptor (GR) signaling pathway (AID 720692; active = well fitted inhibition curve with a large enough effect in the signal ratio in the repeat runs, not every such curve was filed as active; the % refers to the signal ratio)
Procedure, shortened: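 Dexamethasone (5 nM final) stimulated a stably integrated GRE-beta-lactamase reporter in HeLa cells during 18 h co-incubation with compounds; signal was quantified as fluorescence intensity of B/G FRET substrate after 2 h.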

Measured: Potency

CCOc1ccc(C[C@H]2NC(=O)CCSSC[C@@H](C(=O)N3CCC[C@H]3C(=O)N[C@@H](CCCN)C(=O)NCC(N)=O)NC(=O)[C@H](CC(N)=O)NC(=O)[C@H]([C@@H](C)O)NC(=O)[C@H]([C@@H](C)CC)NC2=O)cc1 ([Mpa][dY](Et)ITNCP[Orn]G-NH2; disulfide 1-6)
not listed: [20]
inactive: all other assays above

N=C(N)c1ccc(OCCCOc2ccc(C(=N)N)cc2Br)c(Br)c1
not listed: [19] | [20]
inactive: all other assays above

CCC(c1ccccc1)c1noc(CCN(CC)CC)n1 (stereo not drawn)
not listed: [14]
inactive: all other assays above

CN1[C@@H]2CCC[C@H]1CC(NC(=O)c1nn(C)c3ccccc13)C2 (stereo partly drawn)
not listed: [10] | [19] | [20]
inactive: all other assays above

CO[C@H]1[C@@H](O)[C@H](N)[C@@H](O[C@H]2O[C@H]([C@H](C)N)CC[C@H]2N)[C@H](O)[C@@H]1N(C)C(=O)CN
not listed: [14]
inactive: all other assays above

CC(C)(CO)[C@@H](O)C(=O)NCCC(=O)NCCSSCCNC(=O)CCNC(=O)[C@H](O)C(C)(C)CO
not listed: [16]
inactive: all other assays above

COc1ccc2c(=O)c(C)c(-c3ccccc3)oc2c1CN(C)C
not listed: [10] | [20]
inactive: all other assays above

CCOC(=O)CCC(=O)O[C@H]1[C@H](O[C@@H]2[C@@H](C)[C@H](O[C@H]3C[C@@](C)(OC)[C@@H](O)[C@H](C)O3)[C@@H](C)C(=O)O[C@H](CC)[C@@](C)(O)[C@H](O)[C@@H](C)C(=O)[C@H](C)C[C@@]2(C)O)O[C@H](C)C[C@@H]1N(C)C
inactive: all assays above

CC#CCC(C)[C@H](O)/C=C/[C@@H]1[C@H]2C/C(=C/CCCC(=O)O)C[C@H]2C[C@H]1O (stereo partly drawn)
not listed: [16]
inactive: all other assays above

COc1cc(S(C)=O)ccc1-c1nc2ncccc2[nH]1 (stereo not drawn)
inactive: all assays above

CCCCOC(=O)C(=O)Nc1cccc(-c2nn[nH]n2)c1
not listed: [10] | [19] | [20]
inactive: all other assays above

C=CCN1CCCC1CNC(=O)c1cc(S(N)(=O)=O)cc(OC)c1OC (stereo not drawn)
inactive: all assays above

CCOC(=O)COc1ccc2c(C)c(CCN(CC)CC)c(=O)oc2c1
not listed: [10] | [14]
inactive: all other assays above
